# Unmarked numbers belong to inactive results. Inconclusive results are not listed. Entries that show only a call come without a potency. Active and inactive are the calls of the source. Unless noted, the call rests on the fitted dose curve.
# Experiments:
# [1] = molecular target: Thyrotropin receptor (Homo sapiens) (UniProt P16473); assay: qHTS assay to identify small molecule agonists of the thyroid stimulating hormone receptor (TSHR) signaling pathway (AID 1224843); further: nearly all actives have a fitted effect of over 45% in size
# In short: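 Agonist activity read as cAMP rise via d2/cryptate HTRF competition, 1 h room-temperature detection, in HEK293 cells expressing TSHR. Fifteen-point titrations, each run in triplicate, with a 30 min room-temperature incubation beforehand.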
# [2] = qHTS assay to identify small molecule agonists of the hypoxia (HIF-1) signaling pathway - cell viability counter screen (AID 1224844); further: nearly all actives have a fitted effect of over 50% in size; further: potency means the concentration at half of the fitted maximal effect
# In short: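 Same wells as the HIF-1 reporter screen; ME-180 cells carrying HRE-bla, 17 hr treatment at 37C; CellTiter-Glo luminescence read after 30 min at room temperature.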
# [3] = qHTS assay to identify small molecule agonists of H2AX (AID 1224845; active means well fitted activation curve with a large enough effect in the signal ratio in the repeat runs, not every such curve was filed as active; the % refers to the signal ratio)
# In short: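 Phospho-H2AX Ser139 measured by HTRF (ex 320 nm; em 665 and 620 nm) after 24 hr antibody incubation. Compounds, 15 concentrations, 0.76% DMSO, were applied to CHO-K1 cells for 3hr at 37C before lysis.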
# [4] = qHTS assay to identify small molecule agonists of the hypoxia (HIF-1) signaling pathway (AID 1224846; active means well fitted activation curve with a large enough effect in the signal ratio in the repeat runs, not every such curve was filed as active; the % refers to the signal ratio)
# In short: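 In ME-180 cells bearing an HRE-bla construct, 17 h treatment with DMSO-dissolved compounds at 37C was followed by CCF4-AM loading to quantify reporter induction.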
# [5] = qHTS assay to identify small molecule agonists of H2AX - cell viability counter screen (AID 1224847); further: nearly all actives have a fitted effect of over 30% in size; further: potency means the concentration at half of the fitted maximal effect;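 on activity change, negative = cytotoxicity: wild-type CHO-K1 cells; top concentration of the series differs between compounds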
# In short: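 Cells plated first: CHO-K1, 1000 per well in 10% FBS medium, incubated overnight at 37C. Then 15-point compound titration added (final DMSO 0.76%) for 3 hr. Finally CellTiter-Glo added and luminescence read.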
# [6] = qHTS RealTime-Glo MT Cell Viability Assay in HepG2 cells - 24 hour (AID 1224867; active means well fitted curve in the direction sought with a large enough effect in the repeat runs; an effect the other way counts as inactive or inconclusive; further: nearly all actives have a fitted effect of over 50% in size)
# In short: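 Viability was tracked continuously by NanoLuc luminescence from prosubstrate reduced by living HepG2 cells, at successive time points over 40 h of compound exposure. Cells with reagent were preincubated 5 h at 37 °C before compound addition.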
# [7] = qHTS RealTime-Glo MT Cell Viability Assay in HEK293 cells - 32 hour (AID 1224868; active means well fitted curve in the direction sought with a large enough effect in the repeat runs; an effect the other way counts as inactive or inconclusive; further: nearly all actives have a fitted effect of over 50% in size; further: potency means the concentration at half of the fitted maximal effect; on activity change, negative = cytotoxic: top concentration of the series differs between compounds)
# In short: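 Viability tracked continuously by luminescence as live cells reduce a prosubstrate for NanoLuc; HEK293 cells preincubated 5 h, compound-treated at 37 C, and read at 0, 8, 16, 24, 32 and 40 h.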
# [8] = A CellTox Green Cytotoxicity Assay to monitor cytotoxicity in HEK293 cells - 0 hour (AID 1224869; active means well fitted curve in the direction sought with a large enough effect in the repeat runs; an effect the other way counts as inactive or inconclusive; further: nearly all actives have a fitted effect of over 50% in size)
# In short: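 Homogeneous no-lysis format: HEK293 cell suspension mixed with CellTox Green reagent, seeded, incubated 5 h at 37 C/5% CO2, then dosed by pintool with compound in DMSO.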
# [9] = qHTS assay to identify small molecule agonists of the estrogen related receptor (ERR) signaling pathway from Tox21 library (AID 1224849); settings: ERR reporter cell line, ONE-Glo luciferase, 18 h; at 92.4 µM (top of the series) unless noted; further: nearly all actives have a fitted effect of over 15% in size
# In short: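 Reporter cells (ERR, NTP source) treated with Tox21 10K compounds 18 h, 37 C. Readout: ONE-Glo luminescence, 30 min RT.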
# [10] = qHTS assay to identify small molecule antagonists of the estrogen related receptor (ERR) signaling pathway from Tox21 library (AID 1224848; active means well fitted curve in the direction sought with a large enough effect in the repeat runs; an effect the other way counts as inactive or inconclusive; further: nearly all actives have a fitted effect of over 50% in size; further: potency means the concentration at half of the fitted maximal effect)
# In short: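 Luciferase luminescence (ONE-Glo, 30 min room temperature) was the read-out. Cells of the NTP-supplied ERR line, 2,000 per well, were given 6 h at 37 C before compound addition in DMSO and 18 h exposure at 37 C.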
# Sequence of Thyrotropin receptor (Homo sapiens) (P16473 whole entry, looked up): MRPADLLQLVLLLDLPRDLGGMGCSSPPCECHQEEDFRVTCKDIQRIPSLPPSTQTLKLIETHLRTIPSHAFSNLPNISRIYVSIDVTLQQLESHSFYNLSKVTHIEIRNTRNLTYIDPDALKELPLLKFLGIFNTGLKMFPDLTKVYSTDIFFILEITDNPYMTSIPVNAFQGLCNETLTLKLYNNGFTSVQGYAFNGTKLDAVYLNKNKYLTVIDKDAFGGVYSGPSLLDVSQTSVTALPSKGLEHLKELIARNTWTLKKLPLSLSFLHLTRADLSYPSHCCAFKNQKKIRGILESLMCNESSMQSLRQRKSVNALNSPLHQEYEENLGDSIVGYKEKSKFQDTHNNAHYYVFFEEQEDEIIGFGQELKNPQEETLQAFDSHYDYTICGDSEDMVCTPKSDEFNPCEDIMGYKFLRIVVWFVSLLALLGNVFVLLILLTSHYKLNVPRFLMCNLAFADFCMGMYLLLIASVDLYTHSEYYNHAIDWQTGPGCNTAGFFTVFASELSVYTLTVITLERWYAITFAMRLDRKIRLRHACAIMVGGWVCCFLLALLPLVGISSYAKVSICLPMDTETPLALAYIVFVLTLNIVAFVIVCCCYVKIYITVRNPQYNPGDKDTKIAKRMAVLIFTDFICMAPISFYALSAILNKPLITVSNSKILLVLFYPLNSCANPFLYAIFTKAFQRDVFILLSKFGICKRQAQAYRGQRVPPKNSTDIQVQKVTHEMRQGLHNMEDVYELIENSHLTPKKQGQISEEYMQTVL
structure (smiles),measurement,setting,value
C/C=C/C=C/CCCCCCCO,Potency,[1],inactive
same,Potency,[2],inactive
same,Potency,[3],inactive
same,outcome,[4],inactive
same,Potency,[5],inactive
same,Potency,[6],inactive
same,Potency,[7],inactive
CCCCOC(=O)CCS,Potency,[1],inactive
same,Potency,[2],inactive
same,Potency,[3],inactive
same,outcome,[4],inactive
same,Potency,[5],inactive
same,Potency,[6],inactive
same,Potency,[7],inactive
same,Potency,[8],inactive
CCCOC(=O)c1ccc(N)cc1,Potency,[1],inactive
same,Potency,[2],inactive
same,Potency,[3],inactive
same,outcome,[4],inactive
same,Potency,[5],inactive
same,"activity change, positive = activation",[9],-13.8% [at 42.5 µM]
same,Potency,[6],inactive
same,Potency,[7],inactive
same,Potency,[8],inactive
CC(=O)Oc1ccc(C(=C2CCCCC2)c2ccc(OC(C)=O)cc2)cc1,Potency,[1],inactive
same,Potency,[2],inactive
same,Potency,[3],inactive
same,outcome,[4],inactive
same,Potency,[5],inactive
same,Potency,[6],inactive
same,Potency,[7],inactive
same,Potency,[8],inactive
Fc1c(F)c(F)c(Br)c(F)c1F,Potency,[1],inactive
same,Potency,[2],inactive
same,Potency,[3],inactive
same,outcome,[4],inactive
same,Potency,[5],inactive
same,Potency,[6],inactive
same,Potency,[7],inactive
Cc1cnc(C)c(C)n1,Potency,[1],inactive
same,Potency,[2],inactive
same,Potency,[3],inactive
same,outcome,[4],inactive
same,Potency,[5],inactive
same,Potency,[6],inactive
same,Potency,[7],inactive
same,Potency,[8],inactive
CO/N=C1\CN(c2nc3c(cc2F)c(=O)c(C(=O)O)cn3C2CC2)CC1CN (configuration not stated),Potency,[1],inactive
same,Potency,[2],inactive
same,Potency,[3],inactive
same,outcome,[4],inactive
same,Potency,[5],inactive
same,"activity change, positive = activation",[9],-26.9% [at 42.5 µM]
same,Potency,[6],inactive
same,Potency,[7],inactive
COc1ccc([C@@H]2Sc3ccccc3NC(=O)[C@@H]2O)cc1,Potency,[1],inactive
same,Potency,[2],inactive
same,Potency,[3],inactive
same,outcome,[4],inactive
same,Potency,[5],inactive
same,"activity change, positive = activation",[9],-18.7% [at 42.5 µM]
same,Potency,[6],inactive
same,Potency,[8],inactive
CN1CCN(c2c(F)cc3c(=O)c(C(=O)O)cn4c3c2OCN4C)CC1,activation,[1],-2.64% [at 19 µM]
same,"activity change, negative = cytotoxicity",[2],3.62% [at 15.8 µM]
same,activation (H2AX phosphorylation),[3],-2.48% [at 31.6 µM]
same,activation,[4],-0.337% [at 15.8 µM]
same,"activity change, negative = cytotoxicity",[5],0.372% [at 31.6 µM]
same,"activity change, negative = cytotoxicity",[6],3.52% [at 15.8 µM]
same,"activity change, negative = cytotoxic",[7],1.18% [at 15.8 µM]
same,cytotoxicity,[8],-13.4% [at 15.8 µM]
Cc1cc(O)c2c(O)c3c(O)cccc3cc2c1,Potency,[1],inactive
same,Potency,[2],inactive
same,Potency,[3],inactive
same,outcome,[4],inactive
same,Potency,[5],inactive
same,"activity change, positive = activation",[9],-25.3% [at 42.5 µM]
same,Potency,[6],inactive
same,Potency,[7],inactive
same,Potency,[8],inactive
C=C(C)C(=O)OCCOC(=O)CC(C)=O,Potency,[1],inactive
same,Potency,[2],inactive
same,Potency,[3],inactive
same,outcome,[4],inactive
same,Potency,[5],inactive
same,Potency,[6],inactive
same,Potency,[7],inactive
same,Potency,[8],inactive
C/C(=N/NC(=O)c1ccncc1)C(=O)O,Potency,[1],inactive
same,Potency,[2],inactive
same,Potency,[3],inactive
same,outcome,[4],inactive
same,Potency,[5],inactive
same,Potency,[6],inactive
same,Potency,[7],inactive
same,Potency,[8],inactive
O=C(O)c1snc(Cl)c1Cl,Potency,[1],inactive
same,Potency,[2],inactive
same,Potency,[3],inactive
same,outcome,[4],inactive
same,Potency,[5],inactive
same,Potency,[6],inactive
same,Potency,[7],inactive
same,Potency,[8],inactive
CCC(C)(C)C1CCC(O)CC1 (configuration not stated),Potency,[1],inactive
same,Potency,[2],inactive
same,Potency,[3],inactive
same,outcome,[4],inactive
same,Potency,[5],inactive
same,Potency,[6],inactive
same,Potency,[7],inactive
same,Potency,[8],inactive
CCCCCCCCCCCCCCC[C@H](O)[C@@H](N)CO,Potency,[1],inactive
same,Potency,[2],inactive
same,Potency,[3],inactive
same,Potency,[5],49.2 µM (active)
same,Potency,[7],23.9 µM (active)
N#C/C(=C1\SCC(c2ccccc2Cl)S1)n1ccnc1 (configuration not stated),Potency,[1],inactive
same,Potency,[2],inactive
same,Potency,[3],inactive
same,outcome,[4],inactive
same,Potency,[5],inactive
same,Potency,[6],inactive
same,Potency,[8],inactive
CC1=C(C=O)C(C)(C)CCC1,Potency,[1],inactive
same,Potency,[2],inactive
same,Potency,[3],inactive
same,outcome,[4],inactive
same,Potency,[5],inactive
same,Potency,[6],inactive
same,Potency,[8],inactive
OC(CCCN1CCCCC1)(c1ccccc1)c1ccccc1,Potency,[1],inactive
same,Potency,[2],inactive
same,Potency,[3],inactive
same,Potency,[5],inactive
same,Potency,[10],inactive
same,"activity change, positive = activation",[9],2.99% [at 42.5 µM]
same,Potency,[6],inactive
same,Potency,[7],inactive
same,Potency,[8],inactive
Oc1cc(O)c(Cl)cc1Cl,Potency,[1],inactive
same,Potency,[2],inactive
same,outcome,[4],inactive
same,Potency,[5],inactive
same,Potency,[10],inactive
same,"activity change, positive = activation",[9],-14.1%
same,Potency,[6],inactive
same,Potency,[7],inactive
CC(=O)[C@H]1CC[C@H]2[C@@H]3C=CC4=CC(=O)CC[C@@]4(C)[C@@H]3CC[C@]12C,Potency,[1],inactive
same,Potency,[2],inactive
same,Potency,[3],inactive
same,outcome,[4],inactive
same,Potency,[6],inactive
same,Potency,[8],inactive
C=CCOC(=O)/C=C\C(=O)OCC=C,Potency,[1],inactive
same,Potency,[2],inactive
same,Potency,[3],inactive
same,outcome,[4],inactive
same,Potency,[5],inactive
same,Potency,[6],inactive
same,Potency,[8],inactive
c1ccc(COCc2ccccc2)cc1,Potency,[1],inactive
same,Potency,[2],inactive
same,outcome,[4],inactive
same,Potency,[5],inactive
same,Potency,[10],inactive
same,"activity change, positive = activation",[9],0.496%
same,Potency,[6],inactive
same,Potency,[7],inactive
same,Potency,[8],inactive
C[Si](NC1CCCCC1)(NC1CCCCC1)NC1CCCCC1,Potency,[1],inactive
same,Potency,[2],19.5 µM (active)
same,Potency,[3],inactive
same,Potency,[5],inactive
same,Potency,[6],inactive
same,Potency,[7],inactive
same,Potency,[8],inactive
COCCOC,Potency,[1],inactive
same,Potency,[2],4.67 µM (active)
same,outcome,[4],inactive
same,Potency,[5],inactive
same,Potency,[10],1.46 µM (active)
same,"activity change, positive = activation",[9],-69.9%
same,Potency,[6],inactive
same,Potency,[7],0.74 µM (active)
same,Potency,[8],inactive
Nc1ccc(S(=O)(=O)O)c(N)c1,Potency,[1],inactive
same,Potency,[2],inactive
same,outcome,[4],inactive
same,Potency,[5],inactive
same,Potency,[10],inactive
same,"activity change, positive = activation",[9],1.48%
same,Potency,[6],inactive
same,Potency,[7],inactive
same,Potency,[8],inactive
CCOC(=N)CC(=O)OCC,Potency,[1],inactive
same,Potency,[2],19.5 µM (active)
same,Potency,[3],inactive
same,Potency,[5],inactive
same,Potency,[6],inactive
same,Potency,[7],inactive
same,Potency,[8],inactive
